Results as given in PubChem BioAssay (NCI).
This is part of a sample that, as a whole, favours compounds with a hit. Of some 83,000 tested, about 20% had one in any assay.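 Cells were grown in 96-well plates and exposed to the test compound at a single concentration for 48 hours; results are reported as percent growth, with values below 10 considered active.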 Values without a mark were called inactive. The source made the active and inactive calls.

The molecules below were run on HL-60(TB) leukemia (assay: NCI-60 one-dose screen, 48 h (100 = growth as untreated, 0 = no growth, -100 = all killed)). Conditions: 10 µM unless noted.

Compound | growth
Cc1cc(Nc2nc(-c3ccncc3)nc3ccccc23)n[nH]1 | 49.1%
Nc1nc(N)c2c(n1)NC(c1cccc(Nc3ccnc4cc(C(F)(F)F)ccc34)c1)CC(c1ccccc1)=N2 (stereo not drawn) | 34.8%
CCCCCc1c(C)[nH]c(/C=C2\N=C(c3ccc[nH]3)C=C2Oc2ccc(Cl)cc2)c1C | -40.3% [100 µM] (active)
